Assay results published in PubChem BioAssay (NCI).
About 79,000 compounds went through this panel and 15% of them were active in at least one assay; those are over-represented in the sample as a whole. Values without a mark were called inactive. The source made the active and inactive calls. No stated cut-off is given here; in the data, active means growth inhibition above about 70%; inactive means the rest.

Legend:
[1] = NCI Yeast Anticancer Drug Screen. Data for the rad52 strain (AID 147);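 further: 0% = growth of vehicle-treated control cultures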; conditions: S. cerevisiae rad52 mutant growth inhibition, stronger effect = higher value
How it was run: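 Inhibition of yeast growth, referenced to vehicle controls, was the measured output for a strain with defective DNA damage repair.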

[2] = NCI Yeast Anticancer Drug Screen. Data for the wt1 strain (AID 149);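 further: 0% = growth of vehicle-treated wt1 cultures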; conditions: S. cerevisiae wt1 strain (SPY 50644) growth inhibition, stronger effect = higher value
How it was run: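 Using yeast strain wt1, compound-induced growth inhibition was determined against vehicle-treated cultures.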

[3] = NCI Yeast Anticancer Drug Screen. Data for the rad50EPP+ strain (AID 151);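 further: 0% = growth of vehicle-treated control cultures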; conditions: S. cerevisiae rad50 mutant strain, stronger effect = higher value
How it was run: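 Genetically defined yeast (rad50EPP+, DNA damage repair alteration) is grown with compound, and inhibition of growth is expressed relative to vehicle-treated controls.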

[4] = NCI Yeast Anticancer Drug Screen. Data for the rad50 strain (AID 155);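 further: 0% = growth of vehicle-only cultures of the same strain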; conditions: S. cerevisiae rad50 strain growth inhibition, stronger effect = higher value
How it was run: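 Relative growth inhibition (compound vs vehicle) was measured in yeast with a defined repair-gene alteration.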

[5] = NCI Yeast Anticancer Drug Screen. Data for the mec2-1 strain (AID 157); conditions: S. cerevisiae mec2-1 strain, stronger effect = higher value
How it was run: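 Each compound was tested on mec2-1 yeast, a strain altered in DNA damage repair or cell cycle control. Growth inhibition is reported relative to vehicle.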

[6] = NCI Yeast Anticancer Drug Screen. Data for the rad14 strain (AID 159);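 further: 0% = growth of vehicle-treated control cultures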; conditions: S. cerevisiae rad14 strain growth inhibition, stronger effect = higher value
How it was run: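 Screen for anticancer potential: a yeast strain altered in DNA damage repair is grown with compound, and reduced growth is quantified against vehicle controls.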

[7] = NCI Yeast Anticancer Drug Screen. Data for the sgs1 mgt1 strain (AID 161);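 further: 0% = growth of cultures given vehicle only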; conditions: S. cerevisiae sgs1 mgt1 strain, stronger effect = higher value
How it was run: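 Genetically altered yeast, compound exposure, growth inhibition relative to vehicle.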

[8] = NCI Yeast Anticancer Drug Screen. Data for the CLN2oe strain (AID 163);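 further: 0% = growth of vehicle-only control cultures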; conditions: S. cerevisiae CLN2oe strain, stronger effect = higher value
How it was run: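 First, the altered yeast strain was treated with each compound; second, its growth was measured; finally, inhibition was derived by comparison with vehicle controls.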

[9] = NCI Yeast Anticancer Drug Screen. Data for the cln2 rad14 strain (AID 165);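 further: 0% = growth equal to vehicle treated cultures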; conditions: S. cerevisiae cln2 rad14 strain, stronger effect = higher value
How it was run: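 Test compounds were added to cln2 rad14 yeast cultures; inhibition of growth was then determined by comparison with vehicle treatment.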

[10] = NCI Yeast Anticancer Drug Screen. Data for the bub3 strain (AID 167); conditions: S. cerevisiae bub3 mutant strain, stronger effect = higher value
How it was run: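 Screening used yeast with an engineered genetic alteration affecting cell cycle control. Compound-exposed cultures were compared with vehicle cultures, and reduced growth was taken as inhibition.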

[11] = NCI Yeast Anticancer Drug Screen. Data for the wt2 strain (AID 169);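 further: 0% = growth of vehicle-treated yeast cultures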; conditions: S. cerevisiae wt2 strain growth inhibition, stronger effect = higher value
How it was run: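 The panel's yeast strains carry defined changes in DNA repair or cell cycle genes. Each strain is grown with compound, and growth loss is scored relative to vehicle.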

[12] = NCI Yeast Anticancer Drug Screen. Data for the mlh1 strain (AID 171);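 further: 0% = growth of vehicle-treated control cultures of the same strain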; conditions: S. cerevisiae mlh1 strain growth inhibition, stronger effect = higher value
How it was run: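 Inhibition values reflect reduced yeast growth in the presence of compound, referenced to vehicle controls, using a strain chosen for its alteration in DNA repair or cell cycle control.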

[13] = NCI Yeast Anticancer Drug Screen. Data for the sgs1 strain (AID 173);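 further: 0% = growth of vehicle-only control cultures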; conditions: S. cerevisiae sgs1 mutant, stronger effect = higher value
How it was run: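 Vehicle-treated cultures served as reference for growth inhibition of a yeast strain altered in DNA damage repair or cell cycle control after compound exposure.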

[14] = NCI Yeast Anticancer Drug Screen. Data for the mlh1 rad18 strain (AID 175); conditions: S. cerevisiae mlh1 rad18 strain growth inhibition, stronger effect = higher value
How it was run: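 Inhibition values reflect reduced growth of mutant yeast versus vehicle-treated controls following compound exposure; the mutations affect DNA damage repair.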

[15] = at 5.0 µM (retest, dose inferred, filed as 0.5)
[16] = at 50.0 µM (retest, dose inferred, filed as 5.0)

Clc1cc(Cc2ccc(N=C/C=C/c3ccccc3)c(Cl)c2)ccc1N=C/C=C\c1ccccc1
growth inhibition ([1]; at 1.2 µM): 11%
growth inhibition ([1]; at 3.7 µM): -1%
growth inhibition ([1]; at 11.0 µM): 4%
growth inhibition ([1]; at 33.0 µM): 9%
growth inhibition ([1]; at 100.0 µM): 30%
growth inhibition ([2]; at 1.2 µM): -5%
growth inhibition ([2]; at 3.7 µM): -4%
growth inhibition ([2]; at 11.0 µM): -5%
growth inhibition ([2]; at 33.0 µM): 1%
growth inhibition ([2]; at 100.0 µM): 14%
growth inhibition ([3]; at 1.2 µM): 18%
growth inhibition ([3]; at 3.7 µM): -4%
growth inhibition ([3]; at 11.0 µM): 15%
growth inhibition ([3]; at 33.0 µM): 15%
growth inhibition ([3]; at 100.0 µM): 21%
growth inhibition ([4]; at 1.2 µM): 13%
growth inhibition ([4]; at 3.7 µM): 3%
growth inhibition [4, 15]: 100% (active)
growth inhibition ([4]; at 11.0 µM): 8%
growth inhibition ([4]; at 33.0 µM): 5%
growth inhibition [4, 16]: 100% (active)
growth inhibition ([4]; at 50.0 µM): 71.3% (active)
growth inhibition ([4]; at 100.0 µM): 32%
growth inhibition ([5]; at 1.2 µM): 17%
growth inhibition ([5]; at 3.7 µM): 20%
growth inhibition [5, 15]: 100% (active)
growth inhibition ([5]; at 11.0 µM): 9%
growth inhibition ([5]; at 33.0 µM): -11%
growth inhibition [5, 16]: 99% (active)
growth inhibition ([5]; at 50.0 µM): 33.1%
growth inhibition ([5]; at 100.0 µM): 19%
growth inhibition ([6]; at 1.2 µM): -8%
growth inhibition ([6]; at 3.7 µM): -20%
growth inhibition ([6]; at 11.0 µM): -14%
growth inhibition ([6]; at 33.0 µM): -19%
growth inhibition ([6]; at 100.0 µM): 19%
growth inhibition [7, 15]: -23%
growth inhibition [7, 16]: 88% (active)
growth inhibition ([7]; at 50.0 µM): 62.7%
growth inhibition ([8]; at 1.2 µM): -3%
growth inhibition ([8]; at 3.7 µM): -18%
growth inhibition ([8]; at 11.0 µM): -20%
growth inhibition ([8]; at 33.0 µM): -31%
growth inhibition ([8]; at 100.0 µM): 3%
growth inhibition [9, 15]: 14%
growth inhibition [9, 16]: 74% (active)
growth inhibition ([9]; at 50.0 µM): 58.8%
growth inhibition ([10]; at 1.2 µM): -12%
growth inhibition ([10]; at 3.7 µM): 1%
growth inhibition [10, 15]: 30%
growth inhibition ([10]; at 11.0 µM): -9%
growth inhibition ([10]; at 33.0 µM): -9%
growth inhibition [10, 16]: 86% (active)
growth inhibition ([10]; at 50.0 µM): 54.1%
growth inhibition ([10]; at 100.0 µM): -7%
growth inhibition ([11]; at 1.2 µM): -11%
growth inhibition ([11]; at 3.7 µM): -17%
growth inhibition ([11]; at 11.0 µM): -8%
growth inhibition ([11]; at 33.0 µM): 4%
growth inhibition ([11]; at 100.0 µM): 26%
growth inhibition ([12]; at 1.2 µM): -16%
growth inhibition ([12]; at 3.7 µM): -9%
growth inhibition ([12]; at 11.0 µM): -17%
growth inhibition ([12]; at 33.0 µM): -10%
growth inhibition ([12]; at 100.0 µM): 12%
growth inhibition ([13]; at 1.2 µM): 12%
growth inhibition ([13]; at 3.7 µM): 7%
growth inhibition ([13]; at 11.0 µM): 8%
growth inhibition ([13]; at 33.0 µM): 8%
growth inhibition ([13]; at 100.0 µM): 41%
growth inhibition [14, 15]: 100% (active)
growth inhibition [14, 16]: 100% (active)
growth inhibition ([14]; at 50.0 µM): 64.7%
